# The panel holds about 83,000 compounds, 20% with a hit somewhere; the sample as a whole holds those more often.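 Each cell line was grown in a 96-well plate and treated with one concentration of compound for 48 hours. Values below 10 were considered active.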 A number with no mark means an inactive call. Calls of active or inactive are those of the source.
# Assays:
# Assay in all cases: NCI-60 one-dose screen, 48 h (100 = growth as untreated, 0 = no growth, -100 = all killed)
# Details in all cases: 10 µM unless noted
# HCT-15 colon = tested on: HCT-15 colon
# HT29 colon = tested on: HT29 colon
# SNB-75 CNS = tested on: SNB-75 CNS
# SNB-19 CNS = tested on: SNB-19 CNS
# U251 CNS = tested on: U251 CNS
# PC-3 prostate = tested on: PC-3 prostate
# SK-MEL-5 melanoma = tested on: SK-MEL-5 melanoma
# UACC-62 melanoma = tested on: UACC-62 melanoma
# LOX IMVI melanoma = tested on: LOX IMVI melanoma
# SK-MEL-28 melanoma = tested on: SK-MEL-28 melanoma
# SK-MEL-2 melanoma = tested on: SK-MEL-2 melanoma
# EKVX NSCLC = tested on: EKVX NSCLC
# SN12C renal = tested on: SN12C renal
# UO-31 renal = tested on: UO-31 renal
# TK-10 renal = tested on: TK-10 renal
# ACHN renal = tested on: ACHN renal
# CAKI-1 renal = tested on: CAKI-1 renal
# A498 renal = tested on: A498 renal
# CCRF-CEM leukemia = tested on: CCRF-CEM leukemia
# MOLT-4 leukemia = tested on: MOLT-4 leukemia
SMILES,growth (HCT-15 colon),growth (HT29 colon),growth (SNB-75 CNS),growth (SNB-19 CNS),growth (U251 CNS),growth (PC-3 prostate),growth (SK-MEL-5 melanoma),growth (UACC-62 melanoma),growth (LOX IMVI melanoma),growth (SK-MEL-28 melanoma),growth (SK-MEL-2 melanoma),growth (EKVX NSCLC),growth (SN12C renal),growth (UO-31 renal),growth (TK-10 renal),growth (ACHN renal),growth (CAKI-1 renal),growth (A498 renal),growth (CCRF-CEM leukemia),growth (MOLT-4 leukemia)
Cc1nc(-c2ccccc2)cc2c(O)c(C(=O)NN)[nH]c(=O)c12,107%,114%,104%,106%,106%,67.3%,100%,98.6%,107%,111%,93.3%,111%,90.9%,97.4%,161%,109%,114%,100%,95.1%,102%
O=c1oc2c(cnc3ccccc32)cc1-c1ccsc1,107%,113%,89%,94.6%,93.3%,90.5%,96.8%,94.8%,99.3%,106%,106%,95%,95.1%,79.3%,123%,93.9%,84.5%,107%,94.6%,96%
CN(C)CCCC1(c2ccc(F)cc2)OCc2cc(-c3cncc4ccccc34)ccc21 (stereo not given),38.3%,13.5%,41.6%,54%,3.14% (active),44.9%,-88.8% (active),11.5%,19.3%,-65% (active),58.7%,76.2%,43.1%,29.9%,83.1%,36.9%,28.2%,34.1%,26.9%,14.6%
CCc1ccc(Oc2cn[nH]c2-c2ccc(OCCc3ccc(F)cc3)cc2O)cc1,74.3%,42.4%,79%,108%,53.5%,72.2%,97.5%,88.6%,86.8%,87.3%,90.1%,87.9%,95.3%,81.7%,66.8%,94%,100%,105%,95.6%,84.4%
COc1ccccc1NC(=O)Cn1cc(CN2CCN(c3ccnc4cc(Cl)ccc34)CC2)nn1,91.8%,105%,75.2%,93.2%,97.1%,71.8%,73%,83.9%,95.1%,84.1%,112%,92.5%,98%,66.8%,102%,95.3%,80.2%,94.8%,-34.8% (active),70.8%
COP(=O)(OC)C(C)(C)CC(=O)CC(C#N)(C#N)C(C#N)C#N,93.3%,107%,98.2%,99.3%,97.3%,92.5%,101%,96.1%,100%,104%,118%,99.4%,99.6%,85.1%,104%,100%,96.4%,121%,-30.3% (active),104%
O=C(c1ccccc1)C1C(=O)N2C(=S)N(c3ccccc3)C(=O)C2C1c1ccc(Cl)cc1 (stereo not given),105%,111%,96.5%,93.8%,98.4%,86.7%,91.6%,88%,90.2%,93.8%,99.5%,100%,91.7%,66.8%,126%,91.8%,82.9%,81.9%,98%,102%
COc1ccc(C(=O)C2C(c3ccc(OC)cc3)CN(C)C23C(=O)Nc2ccccc23)cc1 (stereo not given),86.9%,84.3%,76.7%,86%,92.9%,75.3%,99.1%,66.3%,93%,105%,96.9%,91%,92.1%,70.3%,103%,95.5%,68.2%,99.8%,97.4%,88.1%
OB(O)c1cccc(-c2nc3ccc4[nH]ncc4c3c3c2CCCC3)c1,37.6%,48.1%,-30.6% (active),78.4%,56.7%,53.9%,68.1%,35.5%,35.6%,91.9%,81.1%,65.6%,48.8%,35.1%,29.3%,38%,-11.5% (active),15.2%,32.2%,28.7%
COc1ccc(/C=N/NC(=O)CCN2c3ccccc3Sc3ccccc32)cc1,43.9%,57%,80.1%,75.4%,91.5%,61.4%,70.4%,63%,60.9%,80.9%,95.6%,79.7%,88.1%,66.5%,111%,86.6%,41.5%,55.7%,82.7%,97.8%
COC(=O)c1c2c(c(C)[n+]([O-])c1C)C(=O)C=C(NCc1ccc(OC)cc1)C2=O,-43.9% (active),3.5% (active),-97% (active),-73.8% (active),-45.7% (active),-6.9% (active),-96.6% (active),-75.1% (active),-12% (active),-6.37% (active),-22.2% (active),-57.6% (active),-63% (active),-9.55% (active),28.4%,-11.5% (active),0.875% (active),-15.4% (active),3.4% (active),-35.5% (active)
O=C(Nn1c2c(sc1=NCc1ccccc1)C(=O)c1ccccc1C2=O)c1cc2ccc1CCc1ccc(cc1)CC2,55.3%,99.6%,33.9%,74.1%,70.7%,57.8%,51.3%,66.4%,35.7%,91.4%,77.3%,88.4%,61.8%,38.2%,124%,42%,43.4%,86.7%,40.8%,21%
COC(=O)CCC(=O)C(=O)OC,16.6% [10 mM],-9.41% [10 mM] (active),19% [10 mM],12.6% [10 mM],3.32% [10 mM] (active),-5.82% [10 mM] (active),64% [10 mM],-52.8% [10 mM] (active),-19.9% [10 mM] (active),-1.85% [10 mM] (active),-34.9% [10 mM] (active),23.7% [10 mM],0.923% [10 mM] (active),-9.29% [10 mM] (active),-8.5% [10 mM] (active),6.94% [10 mM] (active),10.2% [10 mM],-72.8% [10 mM] (active),-7.36% [10 mM] (active),-11.4% [10 mM] (active)
CO[C@H]1/C=C(/C)CCC[C@H](C)[C@H](O)[C@@H](C)C(=O)C(C)(C)[C@@H](O)CC(=O)O[C@@H]1/C(C)=C/c1csc(C)n1,16.3%,-4.27% (active),-32.1% (active),31.2%,15.4%,26.6%,20.6%,36.8%,14.3%,39.6%,-5.73% (active),34%,38.9%,21.8%,18.8%,50%,10.8%,2.04% (active),25.7%,14.6%
COc1ccc2[nH]cc(-c3nc(-c4cn(C)c5c(Cl)nccc45)cs3)c2c1,0.0691% (active),9.12% (active),61.6%,79.2%,16.3%,23.4%,34.5%,43.8%,21%,46%,50.9%,73.7%,62.5%,36.6%,71.1%,22.6%,60.2%,16%,22.1%,36.2%
